From PubChem BioAssay (NCATS)
Results filed as inconclusive are left out. Where a call stands in place of a potency, no number is given. Activity calls are given as the source filed them. Calls come from the whole dose curve; as a rule, active = well fitted cell-killing curve with a large enough effect; inconclusive = small, poorly fitted or top-dose-only effect, or effect the other way; inactive = flat fitted curve, though single readings scatter.

System: OV90
Assay: Primary qHTS to identify gynecologic anti-cancer compounds using libraries of approved drugs and bioactive compounds (AID 1345084); note: nearly all actives have a fitted effect of over 55% in size
Conditions: Gynecologic cancer cell panel viability, ATPlite luminescence, 48 h; series mostly up to 57.5 µM
How it was run: (§1)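 ATP-based viability (ATPlite), 1,000 cells/well, 16 h pre-incubation, 48 h compound at 37 C, 5% CO2, 15 min RT before read.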
Potency is the fitted concentration of half-maximal effect.

SMILES | Potency
C/C=C(/C)C1C=CC2CC(C)CC(C)C2C1/C(O)=C1\C(=O)NC(CC(C)(O)C(=O)O)C1=O (stereo not drawn) | inactive
CS[C@]1(CO)C(=O)N2[C@H]3C(=CC=C[C@@H]3O)C[C@@]2(SC)C(=O)N1C | inactive
COc1ccc2c3c4n(c2c1)[C@@H](C=C(C)C)OOC(C)(C)C[C@@H]4N1C(=O)[C@@H]2CCCN2C(=O)[C@]1(O)[C@H]3OCC=C(C)C | inactive
CC1=CC2/C=C(\C)CCCC(O)/C=C/C(=O)OC23C(=O)NC(CC(C)C)C3C1C (stereo not drawn) | inactive
C=CC(C)(C)c1[nH]c2c(CC=C(C)C)cc(CC=C(C)C)cc2c1C[C@@H]1NC(=O)[C@H](C)NC1=O | inactive
COc1cc(O)c2c(c1)/C=C/C[C@@H](O)[C@@H](O)C(=O)CCC[C@H](C)OC2=O | inactive
CC(=O)O[C@H]1CC[C@H]2[C@@H]3CC[C@H]4CC(=O)C=C(C)[C@]4(C)[C@H]3CC[C@]12C | inactive
COc1cc(N2CCN(C)CC2)ccc1N | inactive
COCC(C(=O)OC1CC2CCC(C1)N2C)c1ccccc1 (stereo not drawn) | inactive
N#CC(O[C@@H]1O[C@H](CO)[C@@H](O)[C@H](O)[C@H]1O)c1ccccc1 (stereo partly drawn) | inactive
CC[C@H]1C2CC3[C@@H]4N(C)c5ccccc5[C@]45C[C@@H]([C@H]2[C@H]5O)N3[C@H]1O | inactive
NC(=O)c1ncn2c1CN=C(c1ccccc1Br)c1cc(F)ccc1-2 | inactive
Cc1c(N2C(=O)[C@@H]3[C@H](O)CCN3C2=O)ccc(C#N)c1Cl | inactive
CC(=O)O[C@@H]1[C@H]2CC[C@H]3[C@@](C)(O)[C@@H]4C[C@H](O)C(C)(C)[C@@]4(O)[C@H](O)C[C@@]13C[C@@]2(C)O | inactive
CC(=O)N1N=C(c2ccc(N)cc2)c2cc3c(cc2C[C@H]1C)OCO3 | inactive
COC(=O)[C@]12CCCC(C)(C)C1CCc1cc(C(C)C)c(O)c(O)c12 (stereo partly drawn) | inactive
COc1ccc(CN(C(=O)[C@@H](N)Cc2c(C)cc(C(N)=O)cc2C)[C@@H](C)c2ncc(-c3ccccc3)[nH]2)cc1C(=O)O | inactive
C=CC/C=C\C/C=C\CCCCCCCc1cc(O)cc(O)c1 | inactive
CN1C2CCC1CC(OC(=O)N1Cc3ccccc3NC1=O)C2 (stereo not drawn) | inactive
COC(=O)CC1CC2(C(=O)c3c(O)cccc3C2(O)C(=O)OC)C(C)O1 (stereo not drawn) | inactive

SMILES | Potency
c1cncc(OC[C@@H]2CCN2)c1 | inactive
Cc1c(Cl)c(OCC(=O)N2CCN(C)CC2)nc2sc(C(=O)NC3CC3)c(N)c12 | inactive
CN1CCc2cc3c(cc2C1C1OC(=O)c2c1ccc1c2OCO1)OCO3 (stereo not drawn) | inactive
C#CCO[C@H]1CN2CCC1CC2 | inactive
CC1CCCC(O)CC(=O)Cc2cc(O)cc(O)c2C(=O)O1 (stereo not drawn) | inactive
COc1ccsc1CNCC[C@@]1(c2ccccn2)CCOC2(CCCC2)C1 | inactive
C1=C(c2cnc[nH]2)c2ccsc2CC1 | inactive
CC1=CC2(O)/C=C/C(C)(O)C(O)C(O)/C=C/C(=O)OC23C(=O)NC(CC(C)C)C3C1C (stereo not drawn) | inactive
C/C=C1/CN2CC[C@]34C(=Nc5ccc(OC)cc53)C2C[C@@H]1C4(CO)C(=O)OC (stereo partly drawn) | inactive
Cc1cccc(NC(=O)N[C@H]2CN(C)c3ccccc3C(c3ccccc3)=N2)c1 | inactive
Oc1ccc2c3c1O[C@H]1c4[nH]c5c(N=C=S)cccc5c4C[C@@]4(O)[C@@H](C2)N(CC2CC2)CC[C@]314 | inactive
CO[C@@H]1[C@H](O)[C@@H](O[C@@H]2C[C@H]3CC[C@@H]4C(CC[C@]5(C)[C@@H](C6=CC(=O)OC6)CC[C@]45O)[C@@]3(C)[C@H](O)C2)O[C@H](C)[C@@H]1O (stereo partly drawn) | 1000 nM (active)
C[C@@H]1CCC/C=C/[C@H]2C[C@@H](O)C[C@@H]2[C@@H](O)/C=C/C(=O)O1 | 316 nM (active)
C[C@]12CCC(=O)C=C1CC[C@@H]1[C@@H]2[C@@H](O)C[C@]2(C)C(=O)CC[C@@H]12 | inactive
CCC(C)(O)C1(C(=O)O)COC(=O)C1 (stereo not drawn) | inactive
COC(=O)C1=COC(C)C2CN3CCC4(C(=O)Nc5ccccc54)C3CC12 (stereo not drawn) | inactive
CC1(C)C(=O)N(c2ccc(C#N)c(C(F)(F)F)c2)C(=O)N1CCCCO | inactive
O=C1N[C@@H](Cc2ccccc2)CN2CCCC[C@@H]12 | inactive
CN1C(=O)CN=C(c2ccccc2Cl)c2cc(Cl)ccc21 | inactive

System: PA-1
Assay: as above
Conditions: Gynecologic cancer cell panel viability, ATPlite luminescence, 48 h; series mostly up to 57.5 µM
How it was run: as §1

SMILES | Potency
C/C=C(/C)C1C=CC2CC(C)CC(C)C2C1/C(O)=C1\C(=O)NC(CC(C)(O)C(=O)O)C1=O (stereo not drawn) | inactive
CS[C@]1(CO)C(=O)N2[C@H]3C(=CC=C[C@@H]3O)C[C@@]2(SC)C(=O)N1C | inactive
COc1ccc2c3c4n(c2c1)[C@@H](C=C(C)C)OOC(C)(C)C[C@@H]4N1C(=O)[C@@H]2CCCN2C(=O)[C@]1(O)[C@H]3OCC=C(C)C | inactive
CC1=CC2/C=C(\C)CCCC(O)/C=C/C(=O)OC23C(=O)NC(CC(C)C)C3C1C (stereo not drawn) | inactive
C=CC(C)(C)c1[nH]c2c(CC=C(C)C)cc(CC=C(C)C)cc2c1C[C@@H]1NC(=O)[C@H](C)NC1=O | inactive
COc1cc(O)c2c(c1)/C=C/C[C@@H](O)[C@@H](O)C(=O)CCC[C@H](C)OC2=O | inactive
CC(=O)O[C@H]1CC[C@H]2[C@@H]3CC[C@H]4CC(=O)C=C(C)[C@]4(C)[C@H]3CC[C@]12C | inactive
COc1cc(N2CCN(C)CC2)ccc1N | inactive
COCC(C(=O)OC1CC2CCC(C1)N2C)c1ccccc1 (stereo not drawn) | inactive
N#CC(O[C@@H]1O[C@H](CO)[C@@H](O)[C@H](O)[C@H]1O)c1ccccc1 (stereo partly drawn) | inactive
CC[C@H]1C2CC3[C@@H]4N(C)c5ccccc5[C@]45C[C@@H]([C@H]2[C@H]5O)N3[C@H]1O | inactive
NC(=O)c1ncn2c1CN=C(c1ccccc1Br)c1cc(F)ccc1-2 | inactive
Cc1c(N2C(=O)[C@@H]3[C@H](O)CCN3C2=O)ccc(C#N)c1Cl | inactive
CC(=O)O[C@@H]1[C@H]2CC[C@H]3[C@@](C)(O)[C@@H]4C[C@H](O)C(C)(C)[C@@]4(O)[C@H](O)C[C@@]13C[C@@]2(C)O | inactive
CC(=O)N1N=C(c2ccc(N)cc2)c2cc3c(cc2C[C@H]1C)OCO3 | inactive
COC(=O)[C@]12CCCC(C)(C)C1CCc1cc(C(C)C)c(O)c(O)c12 (stereo partly drawn) | inactive
COc1ccc(CN(C(=O)[C@@H](N)Cc2c(C)cc(C(N)=O)cc2C)[C@@H](C)c2ncc(-c3ccccc3)[nH]2)cc1C(=O)O | inactive
C=CC/C=C\C/C=C\CCCCCCCc1cc(O)cc(O)c1 | inactive
CN1C2CCC1CC(OC(=O)N1Cc3ccccc3NC1=O)C2 (stereo not drawn) | inactive
COC(=O)CC1CC2(C(=O)c3c(O)cccc3C2(O)C(=O)OC)C(C)O1 (stereo not drawn) | inactive

SMILES | Potency
c1cncc(OC[C@@H]2CCN2)c1 | inactive
Cc1c(Cl)c(OCC(=O)N2CCN(C)CC2)nc2sc(C(=O)NC3CC3)c(N)c12 | inactive
CN1CCc2cc3c(cc2C1C1OC(=O)c2c1ccc1c2OCO1)OCO3 (stereo not drawn) | inactive
C#CCO[C@H]1CN2CCC1CC2 | inactive
CC1CCCC(O)CC(=O)Cc2cc(O)cc(O)c2C(=O)O1 (stereo not drawn) | inactive
COc1ccsc1CNCC[C@@]1(c2ccccn2)CCOC2(CCCC2)C1 | inactive
C1=C(c2cnc[nH]2)c2ccsc2CC1 | inactive
CC1=CC2(O)/C=C/C(C)(O)C(O)C(O)/C=C/C(=O)OC23C(=O)NC(CC(C)C)C3C1C (stereo not drawn) | inactive
C/C=C1/CN2CC[C@]34C(=Nc5ccc(OC)cc53)C2C[C@@H]1C4(CO)C(=O)OC (stereo partly drawn) | inactive
Cc1cccc(NC(=O)N[C@H]2CN(C)c3ccccc3C(c3ccccc3)=N2)c1 | inactive
Oc1ccc2c3c1O[C@H]1c4[nH]c5c(N=C=S)cccc5c4C[C@@]4(O)[C@@H](C2)N(CC2CC2)CC[C@]314 | inactive
CO[C@@H]1[C@H](O)[C@@H](O[C@@H]2C[C@H]3CC[C@@H]4C(CC[C@]5(C)[C@@H](C6=CC(=O)OC6)CC[C@]45O)[C@@]3(C)[C@H](O)C2)O[C@H](C)[C@@H]1O (stereo partly drawn) | 199 nM (active)
C[C@@H]1CCC/C=C/[C@H]2C[C@@H](O)C[C@@H]2[C@@H](O)/C=C/C(=O)O1 | 447 nM (active)
C[C@]12CCC(=O)C=C1CC[C@@H]1[C@@H]2[C@@H](O)C[C@]2(C)C(=O)CC[C@@H]12 | inactive
CCC(C)(O)C1(C(=O)O)COC(=O)C1 (stereo not drawn) | inactive
COC(=O)C1=COC(C)C2CN3CCC4(C(=O)Nc5ccccc54)C3CC12 (stereo not drawn) | inactive
CC1(C)C(=O)N(c2ccc(C#N)c(C(F)(F)F)c2)C(=O)N1CCCCO | inactive
O=C1N[C@@H](Cc2ccccc2)CN2CCCC[C@@H]12 | inactive
CN1C(=O)CN=C(c2ccccc2Cl)c2cc(Cl)ccc21 | inactive
